Assay [1] has as its target Cytochrome P450 1A2 (Homo sapiens) (UniProt P05177). Description: p450-cyp1a2 (AID 410; calls by dose curve; note: potency is the fitted concentration of half-maximal effect). The settings on record: recombinant CYP1A2, luciferin-ME demethylation, luminescence; series mostly up to 57 µM. The essentials: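 20nM CYP1A2, 100uM Luciferin-ME (=Km), 100mM KPO4; cpd 10 min RT; +NADPH regen, 60 min RT; stop/detect 20 min; luminescence. Normalized to furafylline 57 uM = full inhibition.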

Assay [2] deals with Glucocorticoid receptor (Homo sapiens) (UniProt P04150). Description: GR-EFC Redistribution (AID 451; calls by dose curve; note: potency is the fitted concentration of half-maximal effect). The settings on record: CHO-K1 GR-EFC translocation, beta-gal luminescence, 2 h. The essentials: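 CHO-K1 cells stably expressing nuclear-localized β-gal enzyme acceptor and GR fused C-terminally to the enzyme donor fragment; ligand-driven nuclear translocation restores β-gal by complementation. Compounds titrated up to 46 uM final, 2 h at 37 °C; luminescence read.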
Chain of Glucocorticoid receptor (Homo sapiens) (P04150 whole entry, looked up, the tested form may be a part): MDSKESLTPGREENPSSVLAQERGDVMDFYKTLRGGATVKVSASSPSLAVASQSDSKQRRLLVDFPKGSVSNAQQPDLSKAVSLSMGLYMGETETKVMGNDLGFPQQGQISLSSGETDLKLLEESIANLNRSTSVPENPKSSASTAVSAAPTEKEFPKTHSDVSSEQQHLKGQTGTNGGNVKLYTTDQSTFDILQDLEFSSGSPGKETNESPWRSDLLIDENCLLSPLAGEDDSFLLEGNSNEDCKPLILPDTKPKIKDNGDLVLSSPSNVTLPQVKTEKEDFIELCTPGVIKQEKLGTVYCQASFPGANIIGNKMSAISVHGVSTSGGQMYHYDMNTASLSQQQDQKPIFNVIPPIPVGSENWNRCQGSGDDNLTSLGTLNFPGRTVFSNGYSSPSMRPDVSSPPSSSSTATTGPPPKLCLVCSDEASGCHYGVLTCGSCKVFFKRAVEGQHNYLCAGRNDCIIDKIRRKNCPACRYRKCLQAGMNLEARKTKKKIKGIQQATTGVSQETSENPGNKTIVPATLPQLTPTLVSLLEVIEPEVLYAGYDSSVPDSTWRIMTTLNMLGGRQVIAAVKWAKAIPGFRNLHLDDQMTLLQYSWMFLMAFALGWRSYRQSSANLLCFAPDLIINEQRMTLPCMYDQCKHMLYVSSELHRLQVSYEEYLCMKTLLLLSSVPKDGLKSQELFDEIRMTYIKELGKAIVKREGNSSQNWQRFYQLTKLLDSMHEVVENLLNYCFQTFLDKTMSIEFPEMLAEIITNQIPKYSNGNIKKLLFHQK

Assay [3] addresses Mitogen-activated protein kinase 10 (Mus musculus) (UniProt Q61831). Description: JNK3 AlphaScreen Assay (AID 530; active = well fitted curve in either direction with a large enough effect, not every such curve was filed as active;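 note: kinase came from lysate of stimulated human HepG2 cells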). The settings on record: JNK3 lysate, c-Jun phosphorylation; series mostly up to 57.1 µM. The method, boiled down: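 Biotinylated GST-cJun(1-79) served as substrate for JNK3 in HepG2 lysates stimulated with IL-1beta and TNF-alpha. ATP was 10 uM final, pH 7.6. Ser73 phosphorylation was quantified by AlphaScreen (680 nm excitation).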
On the technique in general: In Alpha technology, singlet oxygen from a donor bead excites a nearby acceptor bead.

The target in assay [4] is 3',5'-cyclic-AMP phosphodiesterase 4B (Homo sapiens) (UniProt Q07343). Description: qHTS Assay for Inhibitors of PDE-IV (AID 607; active = well fitted activation curve with a large enough effect in the main read-out, with a control signal flat, not every such curve was filed as active). The settings on record: HEK293 ACTOne CNG channel cells, membrane potential fluorescence; series mostly up to 22.9 µM. The essentials: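 The readout is membrane depolarisation from a cAMP-sensing CNG channel, detected with a potential dye at ex 535/em 590. Cells were HEK293-derived (endogenous PDE-IV) at 1000 cells/well, titrated up to 22.9 uM final.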
Chain of 3',5'-cyclic-AMP phosphodiesterase 4B (Homo sapiens) (Q07343 whole entry, looked up): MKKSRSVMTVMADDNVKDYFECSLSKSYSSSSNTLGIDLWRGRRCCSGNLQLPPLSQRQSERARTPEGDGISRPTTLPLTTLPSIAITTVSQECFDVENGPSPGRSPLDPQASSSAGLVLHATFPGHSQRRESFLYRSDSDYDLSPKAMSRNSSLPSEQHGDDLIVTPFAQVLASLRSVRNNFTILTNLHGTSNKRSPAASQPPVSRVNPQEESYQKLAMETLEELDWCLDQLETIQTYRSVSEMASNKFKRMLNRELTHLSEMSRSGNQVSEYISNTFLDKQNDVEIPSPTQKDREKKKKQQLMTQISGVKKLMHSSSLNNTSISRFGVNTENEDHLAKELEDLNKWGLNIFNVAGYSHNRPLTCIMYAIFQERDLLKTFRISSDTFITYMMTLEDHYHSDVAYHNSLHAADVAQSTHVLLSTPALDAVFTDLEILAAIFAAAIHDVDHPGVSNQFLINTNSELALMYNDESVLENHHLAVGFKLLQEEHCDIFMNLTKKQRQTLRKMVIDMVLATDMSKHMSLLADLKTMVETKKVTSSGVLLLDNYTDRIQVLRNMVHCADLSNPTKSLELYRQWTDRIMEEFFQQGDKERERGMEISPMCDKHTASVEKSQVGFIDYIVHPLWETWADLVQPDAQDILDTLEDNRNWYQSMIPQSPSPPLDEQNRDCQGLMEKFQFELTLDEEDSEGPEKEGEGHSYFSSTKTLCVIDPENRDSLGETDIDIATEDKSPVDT
(In qHTS, concentration-response curves come from the screen itself.)

Assay [5] concerns the target Guanine nucleotide-binding protein G(i) subunit alpha-1 (Homo sapiens) (UniProt P63096). Description: qHTS Assay for Inhibitors of RGS12 GoLoco Motif Activity (Green Fluorophore) (AID 879).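 Note: negative values mean loss of peptide binding seen as reduced polarization.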 The settings on record: Galphai1/FITC-RGS12 GoLoco peptide, fluorescence polarization; series mostly up to 57.1 µM. The method, boiled down: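 A drop in FITC polarization marked displacement of the FITC-tagged RGS12 GoLoco peptide (10 nM) from Gαi1 (50 nM). Compounds were incubated 10 min at room temperature in Tris pH 7.5 buffer containing 150 mM NaCl, 0.1 mM GDP and 0.05% NP40; unlabeled peptide titration served as control.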

The target of assay [6] is Cytochrome P450 2D6 (Homo sapiens) (UniProt P10635). As to the kind of experiment: qHTS Assay for Inhibitors and Substrates of Cytochrome P450 2D6 (AID 891). Note: potency is the fitted concentration of half-maximal effect; nearly all actives have a fitted effect of over 60% in size. The settings on record: recombinant CYP2D6, luciferin-ME EGE luminescence; series mostly up to 57.1 µM. The essentials: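 Luminescent read-out of luciferin formed by 5 nM human CYP2D6 demethylating 30 uM Luciferin-ME EGE (Km level) over 60 min at room temperature after NADPH regeneration addition. Data normalized to full inhibition by 1.43 uM quinidine.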
Chain of Cytochrome P450 2D6 (Homo sapiens) (P10635 whole entry, looked up): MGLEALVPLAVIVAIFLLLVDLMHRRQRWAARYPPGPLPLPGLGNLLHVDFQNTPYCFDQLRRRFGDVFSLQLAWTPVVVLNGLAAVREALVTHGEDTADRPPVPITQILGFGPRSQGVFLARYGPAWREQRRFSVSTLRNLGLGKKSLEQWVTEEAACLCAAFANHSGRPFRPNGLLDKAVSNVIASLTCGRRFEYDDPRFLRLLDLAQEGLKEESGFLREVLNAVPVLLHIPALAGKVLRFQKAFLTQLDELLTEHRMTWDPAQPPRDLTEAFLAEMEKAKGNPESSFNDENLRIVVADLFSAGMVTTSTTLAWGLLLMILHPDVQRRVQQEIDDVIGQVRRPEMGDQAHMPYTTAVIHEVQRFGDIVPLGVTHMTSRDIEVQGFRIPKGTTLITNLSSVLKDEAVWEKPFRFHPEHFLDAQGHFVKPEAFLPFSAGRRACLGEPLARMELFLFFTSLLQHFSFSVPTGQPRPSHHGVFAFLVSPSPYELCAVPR

Assay [7] in a line: qHTS Assay for Identification of Small Molecule Agonists for Thrombopoietin (TPO) Signaling Pathway (AID 917). The settings on record: TPO signaling pathway reporter cells, agonist qHTS; series mostly up to 38.5 µM. The method, boiled down: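 Ba/F3 (mouse) + hTPO receptor + GpIIb-promoter luciferase; IL-3 withdrawn overnight; compound + 26 pM TPO (EC50), 24 hrs, 37 C, 5% CO2; Steadylite luminescence, 10 min RT.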

Assay [8] has as its target Muscarinic acetylcholine receptor M1 (Rattus norvegicus) (UniProt P08482). As to the kind of experiment: qHTS Assay for Antagonists of Acetylcholine Muscarinic M1 Receptor: Kinetic Measurement of Intracellular Calcium Response (AID 943). Note: potency is the fitted concentration of half-maximal effect; nearly all actives have a fitted effect of over 75% in size. The settings on record: M1-expressing cells, kinetic intracellular calcium fluorescence; series mostly up to 35.3 µM. The method, boiled down: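 Read-out: peak over basal Fluo-4 fluorescence, kinetic at 1 Hz for 4 min after EC80 carbachol (100 nM final). Rat M1-CHO cells, dye loaded 1 h at 37C, compound added 10 min before agonist.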

For assay [9] the target is unchanged. Description: qHTS Assay for Antagonists of Acetylcholine Muscarinic M1 Receptor: Measurement of IP-One Response (AID 944). Note: potency is the fitted concentration of half-maximal effect; nearly all actives have a fitted effect of over 75% in size. The settings on record: CHO-M1 cells, IP-One HTRF, antagonist mode; series mostly up to 46.1 µM. The method, boiled down: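 Read-out: HTRF competition between d2-IP1 and Eu-cryptate anti-IP1 antibody, emission 620 and 665 nm. Stimulus was carbachol, EC80 (200 nM), for 30 min in M1-CHO cells (rat receptor), after 10 min compound pre-treatment.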

For assay [10], the target named is Pyruvate kinase (Leishmania mexicana) (UniProt Q27686). Description: qHTS Validation Assay for Inhibitors of Leishmania Mexicana Pyruvate Kinase (AID 945). The settings on record: purified L. mexicana pyruvate kinase, enzyme activity, E451W mutant enzyme; series mostly up to 57.5 µM. The essentials: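 Substrate mix (0.5 mM PEP, 0.1 mM ADP, 7 mM MgCl2, 50 mM KCl, pH 7.2 imidazole) received compound by pin tool, then 0.2 nM LmPYK E451W. After 1 h at room temperature, PKLight was added and luminescence measured.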
Chain of Pyruvate kinase (Leishmania mexicana) (Q27686 2-499 E452W): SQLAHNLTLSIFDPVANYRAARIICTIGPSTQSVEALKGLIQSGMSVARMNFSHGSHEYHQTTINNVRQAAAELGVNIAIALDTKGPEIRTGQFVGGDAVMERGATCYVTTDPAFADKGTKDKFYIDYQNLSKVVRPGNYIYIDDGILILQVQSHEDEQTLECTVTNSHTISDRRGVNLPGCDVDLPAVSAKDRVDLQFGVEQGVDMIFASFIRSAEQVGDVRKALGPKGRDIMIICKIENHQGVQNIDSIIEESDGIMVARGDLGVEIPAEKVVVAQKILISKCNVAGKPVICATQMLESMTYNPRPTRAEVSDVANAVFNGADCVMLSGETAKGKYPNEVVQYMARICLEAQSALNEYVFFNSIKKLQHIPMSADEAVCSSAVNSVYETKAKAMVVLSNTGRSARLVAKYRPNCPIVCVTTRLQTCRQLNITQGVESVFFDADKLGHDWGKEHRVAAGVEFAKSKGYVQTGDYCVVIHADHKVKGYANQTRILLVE

In assay [11] the target is Alpha-galactosidase (Coffea arabica) (UniProt Q42656). As to the kind of experiment: Counterscreen for Glucocerebrosidase Inhibitors: qHTS Assay for Coffee Bean alpha-Galactosidase at pH 4.5 (AID 957). The settings on record: purified coffee bean alpha-galactosidase, fluorogenic substrate; series mostly up to 76.9 µM. The essentials:
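Fluorogenic read-out: 4-methylumbelliferone at Ex 365/Em 440 nm after NaOH/glycine stop (pH 10). Enzyme 2 nM, 4-MU-alpha-galactoside 80 uM, citrate buffer pH 4.5, 20 min RT; normalized to no-enzyme and enzyme controls.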

The target in assay [12] is Alpha-galactosidase A (Homo sapiens) (UniProt P06280). Description: Counterscreen for Glucocerebrosidase Inhibitors: qHTS Assay for Human alpha-Galactosidase at pH 4.5 (AID 992). The settings on record: purified enzyme, fluorogenic substrate; series mostly up to 76.9 µM. The essentials:
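Fluorogenic 4-MU alpha-D-galactoside (80 uM) hydrolysis, 2 nM enzyme, pH 4.5 citrate buffer + 0.005% Tween-20; 20 min RT; NaOH/glycine pH 10 stop; Ex365/Em440. Compounds titrated 0.7 nM–77 uM; Hill-equation AC50.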
On the technique in general: A counterscreen serves to expose hits that act by an unwanted route or on another target.

In assay [13] the target is alpha-glucosidase (Oryza sativa, rice) (UniProt Q653V4). As to the kind of experiment: Counterscreen for Glucocerebrosidase Inhibitors: qHTS Assay for Rice alpha-Glucosidase at pH 5.0 (AID 997). The settings on record: rice alpha-glucosidase enzyme activity; series mostly up to 76.9 µM. The essentials: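 Endpoint fluorogenic assay at pH 5.0: compounds (0.7 nM to 77 uM) titrated against 4 nM rice enzyme and 400 uM 4-MU-alpha-glucoside for 20 min at room temperature; NaOH/glycine stop, read ex 365/em 440 nm, Hill-fitted AC50.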

For assay [14], the target named is Alpha-galactosidase (Coffea arabica) (UniProt Q42656). As to the kind of experiment: Counterscreen for Glucocerebrosidase Inhibitors: qHTS Assay for Coffee Bean alpha-Galactosidase at pH 5.9 (AID 998). The settings on record: coffee bean alpha-galactosidase enzyme assay; series mostly up to 76.9 µM. The method, boiled down:
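In 50 mM citric acid pH 5.9 with 0.005% Tween-20, coffee bean enzyme hydrolyses 80 uM 4-MU alpha-D-galactopyranoside over 20 min at RT. Activity is normalized to controls; AC50 comes from Hill-modelled concentration-response data.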

For assay [15], the target named is Ubiquitin carboxyl-terminal hydrolase 1 (Homo sapiens) (UniProt O94782). As to the kind of experiment: Inhibitors of USP1/UAF1: Pilot qHTS (AID 504865).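 Note: rhodamine fluorescence freed from ubiquitin-rhodamine substrate followed over time; top concentration of the series differs between compounds; nearly all actives have a fitted effect of over 35% in size.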 The settings on record: purified USP1/UAF1, Ub-rhodamine cleavage fluorescence; series mostly up to 114 µM. The essentials:
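1nM USP1/UAF1 + cpd, 15 min RT; start w/ Ub-Rho 150nM final; kinetic FL 480/540 nm, 6 reads q60 s. Buffer 50mM HEPES pH 7.8, 0.5mM EDTA, 1mM TCEP, 0.01% Tween-20, 0.1 mg/ml BSA.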

The next assay addresses Furin (Homo sapiens) (UniProt P09958). As to the kind of experiment: Furin counterscreen qHTS for Zika virus inhibitors (AID 1347149).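 Note: purified recombinant full-length human furin enzyme at 5 nM; fluorescence gain from furin cutting a BOC-RVRR-AMC peptide substrate over 15 min; top concentration of the series differs between compounds; nearly all actives have a fitted effect of over 70% in size.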 The settings on record: furin enzymatic counterscreen, fluorogenic substrate; series mostly up to 57.5 µM. The essentials:
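Counterscreen measures cleavage of 2 microM BOC-RVRR-AMC, below its ~15 microM Km, by 5 nM full-length human furin at pH 7.0 after a 15-min compound preincubation. Inhibition derives from the 15-min fluorescence increase at 37C.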

Assay [16] is described as follows: Vero cells viability qHTS for Zika virus inhibitors (AID 1347167). The settings on record: cytotoxicity counter-screen (Zika); series mostly up to 45.9 µM. The method, boiled down: (§1)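 To flag cytotoxic protease inhibitors, viability is measured by ATP-dependent luminescence (CellTiter Glo) after cells attached overnight receive compound for 24 to 48 hours in DMEM with 4% FBS.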

Assay [17] is described as follows: HepG2 cells viability qHTS for Zika virus inhibitors (AID 1347168). The settings on record: Zika counter-screen; series mostly up to 45.9 µM. The essentials: as §1
In assay [18] the target is Cytochrome P450 3A4 (Homo sapiens) (UniProt P08684). As to the kind of experiment: qHTS Assay for Activators of Cytochrome P450 3A4 (AID 885). Note: nearly all actives have a fitted effect of over 65% in size. The settings on record: recombinant CYP3A4, Luciferin-PPXE luminescence, 60 min; series mostly up to 57.1 µM. The essentials:
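Activators are scored by enhanced luminescence from CYP3A4 conversion of luciferin-PPXE (25uM, equal to KM) to luciferin, after 60 min at RT with an NADPH-regenerating system.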

The nature of assay [19]: Primary qHTS for inhibitors of SARS-S pseudo-typed particle cell entry (AID 1479145; calls by dose curve; note: nearly all actives have a fitted effect of over 45% in size). The settings on record: SARS-S pseudotyped particle cell entry, luciferase reporter; series mostly up to 57.1 µM.

Molecules are shown by their SMILES. Where “and” joins values, the source holds several entries; their conditions need not be identical. Equal entries are not always repeated. Records with an inconclusive call do not appear. The source holds several records for some structures; these can differ, active in one and inactive in another. Calls of active or inactive are those of the source. Unless noted, calls come from the whole dose curve; as a rule, active = well fitted curve in the direction sought with a large enough effect; inconclusive = small, poorly fitted or top-dose-only effect, or another doubt; inactive = no such curve, though single readings can be large; an effect the other way counts as inactive or inconclusive.

Chain of Alpha-galactosidase (Coffea arabica) (Q42656 whole entry, looked up): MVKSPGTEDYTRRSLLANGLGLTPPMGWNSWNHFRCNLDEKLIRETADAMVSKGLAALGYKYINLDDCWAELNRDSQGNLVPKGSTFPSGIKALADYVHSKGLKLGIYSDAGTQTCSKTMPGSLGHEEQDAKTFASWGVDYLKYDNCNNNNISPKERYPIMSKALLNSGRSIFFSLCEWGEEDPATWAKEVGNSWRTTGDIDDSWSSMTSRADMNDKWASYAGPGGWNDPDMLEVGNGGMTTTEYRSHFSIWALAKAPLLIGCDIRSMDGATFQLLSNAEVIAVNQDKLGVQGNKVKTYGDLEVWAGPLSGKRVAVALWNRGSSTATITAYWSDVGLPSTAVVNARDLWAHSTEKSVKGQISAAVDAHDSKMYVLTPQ
Chain of Cytochrome P450 1A2 (Homo sapiens) (P05177 whole entry, looked up): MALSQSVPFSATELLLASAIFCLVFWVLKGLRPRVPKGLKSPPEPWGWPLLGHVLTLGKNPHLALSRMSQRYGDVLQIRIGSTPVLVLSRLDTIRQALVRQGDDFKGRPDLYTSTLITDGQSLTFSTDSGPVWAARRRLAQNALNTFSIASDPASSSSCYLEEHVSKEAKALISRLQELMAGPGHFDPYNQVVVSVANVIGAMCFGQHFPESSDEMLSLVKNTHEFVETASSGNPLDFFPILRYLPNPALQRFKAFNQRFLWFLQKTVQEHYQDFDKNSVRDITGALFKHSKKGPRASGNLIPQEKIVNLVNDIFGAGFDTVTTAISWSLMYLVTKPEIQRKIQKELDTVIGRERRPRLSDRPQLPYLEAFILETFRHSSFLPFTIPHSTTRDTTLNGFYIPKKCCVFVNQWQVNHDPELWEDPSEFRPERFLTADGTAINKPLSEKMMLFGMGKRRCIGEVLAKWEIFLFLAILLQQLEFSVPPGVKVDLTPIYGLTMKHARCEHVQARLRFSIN
Chain of Muscarinic acetylcholine receptor M1 (Rattus norvegicus) (P08482 whole entry, looked up): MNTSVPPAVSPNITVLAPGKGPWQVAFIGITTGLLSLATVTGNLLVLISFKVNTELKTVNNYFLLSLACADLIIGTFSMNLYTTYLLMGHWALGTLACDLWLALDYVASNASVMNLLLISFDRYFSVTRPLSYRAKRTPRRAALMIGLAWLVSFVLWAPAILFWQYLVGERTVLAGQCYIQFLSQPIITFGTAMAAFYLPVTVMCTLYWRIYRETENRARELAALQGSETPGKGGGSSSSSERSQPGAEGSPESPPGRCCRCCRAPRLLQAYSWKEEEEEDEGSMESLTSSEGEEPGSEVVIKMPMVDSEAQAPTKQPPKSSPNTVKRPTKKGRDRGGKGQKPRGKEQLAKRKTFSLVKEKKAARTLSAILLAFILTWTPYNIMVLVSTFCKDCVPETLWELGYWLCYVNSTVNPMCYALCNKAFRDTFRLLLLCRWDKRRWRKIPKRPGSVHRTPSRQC
Chain of Cytochrome P450 3A4 (Homo sapiens) (P08684 whole entry, looked up): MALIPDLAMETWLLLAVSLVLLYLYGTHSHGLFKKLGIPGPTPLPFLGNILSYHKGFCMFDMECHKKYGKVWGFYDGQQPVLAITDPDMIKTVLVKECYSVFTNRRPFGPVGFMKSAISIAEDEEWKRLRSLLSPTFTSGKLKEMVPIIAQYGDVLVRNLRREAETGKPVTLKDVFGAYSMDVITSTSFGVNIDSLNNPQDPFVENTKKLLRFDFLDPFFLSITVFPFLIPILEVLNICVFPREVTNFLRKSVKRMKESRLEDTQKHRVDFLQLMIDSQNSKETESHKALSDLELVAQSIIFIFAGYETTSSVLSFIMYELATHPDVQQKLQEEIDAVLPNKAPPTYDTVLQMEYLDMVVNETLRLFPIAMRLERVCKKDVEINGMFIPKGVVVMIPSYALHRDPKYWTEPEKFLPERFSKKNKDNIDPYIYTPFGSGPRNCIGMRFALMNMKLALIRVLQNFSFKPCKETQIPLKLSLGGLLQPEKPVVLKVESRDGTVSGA
Chain of Alpha-galactosidase A (Homo sapiens) (P06280 whole entry, looked up): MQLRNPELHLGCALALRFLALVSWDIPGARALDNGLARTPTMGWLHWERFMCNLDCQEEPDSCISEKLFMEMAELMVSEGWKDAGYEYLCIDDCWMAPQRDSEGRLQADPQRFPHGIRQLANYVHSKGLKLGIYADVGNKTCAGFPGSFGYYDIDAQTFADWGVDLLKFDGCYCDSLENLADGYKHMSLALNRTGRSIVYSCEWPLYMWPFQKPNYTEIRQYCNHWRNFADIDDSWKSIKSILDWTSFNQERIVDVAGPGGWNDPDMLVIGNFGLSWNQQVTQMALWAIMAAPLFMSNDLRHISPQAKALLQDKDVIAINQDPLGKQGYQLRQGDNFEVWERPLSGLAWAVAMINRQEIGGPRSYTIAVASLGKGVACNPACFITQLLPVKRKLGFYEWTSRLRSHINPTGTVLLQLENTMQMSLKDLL

For `C=CCN1CCC2(C)c3cc(O)ccc3C[C@H]1[C@H]2C`, the Potency result in [1] is “inactive and 31.6 µM (active)”; in assay [2], > 46 µM (inactive); in assay [6] it was 7.94 µM (active) and 631 nM (active); in assay [8], 14.1 µM (active); in assay [9] it was 17.8 µM (active) and 15.8 µM (active). Moreover, the call in assay [3], in [5], in assay [7], in assay [10], in assay [11] and in assay [12] was inactive. Besides, the outcome in [13] and in assay [14] was inactive. Besides, the Potency entry (in assay [4]; in [15]; with Furin (Homo sapiens); in assay [16]; in assay [17]) was “inactive” in each case.
In the case of `CC1CCCC(=O)CCC/C=C/c2cc(O)cc(O)c2C(=O)O1` (configuration not stated), in [18], the Potency result was “inactive”.
Take `COc1ccc(CN(C(=O)[C@@H](N)Cc2c(C)cc(C(N)=O)cc2C)[C@@H](C)c2ncc(-c3ccccc3)[nH]2)cc1C(=O)O`: the Potency result in assay [19] is “inactive”.
`CC(=O)O[C@H]1CC[C@H]2[C@@H]3CC[C@H]4CC(=O)C=C(C)[C@]4(C)[C@H]3CC[C@]12C`: the Potency result in assay [19] is “inactive”.
On to `CN1CCc2cc3c(cc2C1C1OC(=O)c2c1ccc1c2OCO1)OCO3` (configuration not stated), for which the Potency entry in assay [18] was “inactive”.

These data come from PubChem BioAssay (NCATS).
